Bioassay records: PubChem BioAssay, National Center for Advancing Translational Sciences (NCATS)
The entries come from a sample that favours hits as a whole.
LmPK inhibitor = blocks Leishmania mexicana pyruvate kinase activity. purified LmPK, Kinase-Glo ATP luminescence, 1 h. Q27686. Potency, µM (top dose mostly 57.5 µM), for the others: top-dose activity change, negative = inhibition, hits mostly inhibitors. 290,000 tested, 0.37% active. AID 1721; further: potency means the concentration at half of the fitted maximal effect; on the % scale 0 is the no-effect control and ±100 the full control effect
Target sequence (Q27686 whole entry, looked up): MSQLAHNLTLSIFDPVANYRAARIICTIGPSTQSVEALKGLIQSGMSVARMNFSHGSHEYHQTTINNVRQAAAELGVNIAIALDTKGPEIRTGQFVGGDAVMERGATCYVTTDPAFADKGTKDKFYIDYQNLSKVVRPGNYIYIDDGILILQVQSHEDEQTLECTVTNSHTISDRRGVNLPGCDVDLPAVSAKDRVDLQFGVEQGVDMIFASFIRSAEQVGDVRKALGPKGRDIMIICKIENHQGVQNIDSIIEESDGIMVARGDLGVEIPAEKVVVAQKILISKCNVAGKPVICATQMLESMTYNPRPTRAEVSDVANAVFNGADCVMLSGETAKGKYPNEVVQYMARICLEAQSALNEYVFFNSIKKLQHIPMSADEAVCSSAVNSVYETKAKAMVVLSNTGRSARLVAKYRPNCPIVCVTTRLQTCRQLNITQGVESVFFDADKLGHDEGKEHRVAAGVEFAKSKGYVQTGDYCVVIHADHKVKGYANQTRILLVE
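Pyruvate kinase activity monitored as ATP production (luciferase luminescence). Conditions: 0.1 nM enzyme, 0.5 mM PEP, 0.1 mM ADP, 1 h, RT; normalized against uninhibited and no-enzyme wells.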
Cycloheximide cs = affects cycloheximide protein synthesis inhibition readout, counter-screen; cell reporter, cycloheximide protein synthesis inhibition counterscreen; max response, %; 300,000 tested, 12% active; AID 2314; in the data active means max response mostly above about 13%, no sharp cut-off; inactive means mostly below about 14%; further: read at 38.3 µM for the half of the compounds with a filed dose; 0% is about no effect
Giardia FBPA inh = inhibitors of Giardia lamblia fructose-1,6-bisphosphate aldolase. 290,000 tested, 0.71% active. purified Giardia FBPA. Potency, µM (titrated, usually from 59.6 µM), without a hit: top-dose activity, negative = inhibition, most hits filed as inhibitors. A8B2U2. AID 2451; further: potency means the concentration at half of the fitted maximal effect; on the % scale 0 is the no-effect control and ±100 the full control effect; nearly all actives have a fitted effect of over 55% in size
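40 nM FBPA preincubated 10 min at RT with compound (up to 57.5 uM final), then substrate plus GAPDH/TPI/NAD/arsenate coupling and diaphorase/resazurin added. Fluorescence read after 20 min at RT, 525/598 nm.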
RE007 growth inh = less growth of the S. pombe RE007 Vpr strain; S. pombe RE007 Vpr strain, BacTiter-Glo ATP luminescence, 24 h; Potency, µM (top dose mostly 92.2 µM), for the others: top-dose activity change, negative = less growth, hits mostly inhibitors; 360,000 tested, 0.21% active; AID 651644; active means well fitted falling curve with a large enough effect; inconclusive means small, poorly fitted or top-dose-only effect; inactive means no such curve, though single readings can be large or run the other way; further: potency means the concentration at half of the fitted maximal effect; on the % scale 0 is the no-effect control and ±100 the full control effect; nearly all actives have a fitted effect of over 50% in size
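Fission yeast strain RE007, carrying one chromosomally integrated HIV-1 vpr copy, was seeded at OD 0.01 in PMG+AL medium with 23 nL pinned compound. After 24 h at 30 °C and 99% humidity, viability was read by BacTiter-Glo luminescence.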
TbPYK inhibitor = blocks Trypanosoma brucei pyruvate kinase; Q57TT1; TbPYK enzyme, Kinase-Glo Plus ATP luminescence, 45 min; Potency, µM (top dose mostly 76.8 µM), inactives show top-dose activity, negative = inhibition, usual class: inhibitors; 410,000 tested, 0.12% active; AID 624173; further: potency means the concentration at half of the fitted maximal effect; on the % scale 0 is the no-effect control and ±100 the full control effect; nearly all actives have a fitted effect of over 50% in size
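Assay buffer: 50 mM TEA pH 7.2, 100 mM KCl, 10 mM MgCl2, 0.05% BSA, 0.01% Tween-20. Pyruvate kinase from T. brucei plus substrate met compound, then ADP (130 uM final). Luminescence was read post 45 min RT.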
Shiga toxin inh = inhibitors of Shiga toxin in Vero cells; 290,000 tested, 9.2% active; Vero cells, Shiga toxin protein synthesis inhibition reporter; inhibition, % at 38.7 µM; in the data active means inhibition mostly above about 28%, no sharp cut-off; inactive means mostly below about 43%; further: 0% is about no effect
Active calls of the source: *; ? = inconclusive; nt = no result given; + = active, no number; [ ] = another dose, or the depositor's remark. Unless noted, the call rests on the fitted dose curve; in most records, active means well fitted curve in the direction sought with a large enough effect; inconclusive means small, poorly fitted or top-dose-only effect, or another doubt; inactive means no such curve, though single readings can be large; an effect the other way counts as inactive or inconclusive.

SMILES	LmPK inhibitor	Cycloheximide cs	Giardia FBPA inh	RE007 growth inh	TbPYK inhibitor	Shiga toxin inh
O=C(NCCSc1ccccc1)c1cncc(Br)c1	7%	33*	3%	-1%	-15%	11
CCS(=O)(=O)N1CC(=O)N(c2ccc(C)c(C)c2)C(C)(C(=O)NC2CCCCCC2)C1 (configuration not stated)	nt	nt	nt	nt	6%[15.4 µM]	nt
COC(=O)[C@H](CCSC)NS(=O)(=O)c1ccccc1Br	5%	-5	-2%	-1%	-1%	-2
COc1cc(NCc2ccccc2O)c2ncccc2c1	0%	20*	-20%	-8%	4%	28
COc1ccc(-c2nc(C)ncc2N=Nc2ccccc2)cc1	3%	20*	4%	8%	0%	23
CCCN(C(=O)c1cc2c(s1)-c1ccccc1SC2)c1ccccc1F	nt	nt	nt	nt	4%	nt
CC(C)COC(=O)NCCOC(=O)Nc1cccc(Cl)c1	0%	1	-1%	0%	-6%	2
Cc1occc1C(=O)N/N=C/C1=C(N2CCOCC2)C(=C\c2ccc(Cl)cc2Cl)/CC1	-4%	16*	4%	8%	-4%	+
CS(=O)(=O)c1ccc2nc(NC(=O)c3cc4ccccc4o3)sc2c1	2%	-1	-5%	0%	-3%	-6
Cc1ccc(NCc2ccccc2)cc1	3%	49*	2%	-13%	3%	94*
Cc1cc2cc(C#N)c(SCC(=O)Nc3nonc3C)nc2cc1C	-2%	14	nt	-11%	-2%	16
CCOC(=O)N1CCN(C(=O)c2ccc3c(c2)sc2nc(-c4ccccc4)cn23)CC1	-5%	53*	0%	10%	-16%	43*
COc1cccc2sc3cc(C#CC4(O)CCCCC4)ccc3c(=O)c12	nt	nt	nt	-5%	3%	nt
O=C(Nc1cccnc1)c1cc(-c2ccc3c(c2)OCO3)on1	?	30*	8%	2%	-6%	89*
Cc1c(Cl)cnn1CC(=O)NC1C(=O)N2C(C(=O)O)=C(CSc3nnnn3C)CSC12 (configuration not stated)	4%	2	?	3%	-14%	-6
C=CCc1cccc(/C=N/n2cnnc2)c1O	4%	-3	-8%	-20%	-8%	-4
Cc1ccc(C(=O)Nc2cc([N+](=O)[O-])ccc2F)s1	4%	10	-1%	25%	2%	+
O=C(CCC(=O)N(CC(=O)NC1CCCCC1)c1ccc2c(c1)OCCO2)Nc1ccccn1	0%	21*	2%	nt	nt	15
COc1cc(/C=N/NC(=O)c2cccc(NC(=O)c3ccccc3)c2)ccc1O	2%	13	-4%	-4%	5%	33*
C[C@H](CO)N1C[C@H](C)[C@@H](CN(C)S(=O)(=O)c2cn(C)cn2)Oc2c(NS(=O)(=O)c3cn(C)cn3)cccc2C1=O	nt	nt	nt	-11%	-2%	nt
O=C(Nc1ccc(F)cc1)c1ccc(NC(=O)C2CCCO2)cc1 (configuration not stated)	-6%	21*	-5%	2%	1%	73*
COc1ccccc1-[n+]1c(C)cc(/C=C2\Sc3ccccc3N2C)cc1C	2%	32*	-13%	?	-1%	24
O=C(CSc1nnc(-c2cccs2)o1)Oc1ccccc1	nt	nt	nt	nt	-5%	nt
c1ccc(-c2csc(NC3=NCCCCC3)n2)cc1	-2%	43*	0%	4%	-2%	35
O=C(O)CCS(=O)(=O)c1cccc2cccnc12	0%	1	3%	2%	-9%	-3
SMILES	LmPK inhibitor	Cycloheximide cs	Giardia FBPA inh	RE007 growth inh	TbPYK inhibitor	Shiga toxin inh
COC(=O)/C=C1\SC(=Nc2ccc(OC)cc2)NC1=O	5%	1	5%	-17%	-3%	-8
Cc1ccc(S(=O)(=O)ON=C2CCN(S(=O)(=O)c3ccccc3)CC2)cc1	0%	-5	-8%	8%	-1%	-9
COc1cc(NS(=O)(=O)c2cc3c(cc2C)n(C)c(=O)c(=O)n3C)cc(OC)c1	nt	nt	nt	nt	2%	nt
O=C(c1cc(-c2ccccc2)on1)N1CCC2(CC1)OCCO2	-13%	32*	6%	nt	nt	79*
O=C(N/C(=C\c1ccco1)C(=O)N1CCCC1CO)c1ccccc1 (configuration not stated)	0%	-3	2%	-5%	8%	-5
O=C1c2ccccc2C(=O)N1CCC(=O)N1CCc2ccccc21	nt	nt	nt	-5%	-11%	nt
COc1ccc(Nc2nc(C)cc(C)n2)cc1Cl	1%	26*	?	2%	-1%	76
COc1ccc(-c2cn3cc(C)ccc3n2)cc1OC	16µM*	33*	-26%	?	-8%	55*
